Data as given in article PMC8384837, “Expanding the binding specificity for RNA recognition by a PUF domain”.

Molecular target: PUM1 PUF domain R8-TWK (Homo sapiens, UniProt Q14671 828-1176, N1122T;Y1123W;Q1126K)
Experiment: yeast three-hybrid, YBZ-1, SC-Leu-His + 0.5 mM 3-AT, 4 days
Conditions: tags: N-Gal4 AD-HA kept; label: inside an RPR1-promoter hybrid RNA with tandem MS2 sites; ssRNA
In short: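 Pumilio-1 PUF domain libraries, randomized (NNK) at the three base-contacting residues of each repeat, were co-expressed with matching RNA elements from a centromeric plasmid in strain YBZ-1 (LexA–MS2 coat fusion, HIS3 reporter). Transformants were plated on SC-Leu (input) and SC-Leu-His + 0.5 mM 3-AT (selection) for four days, and repeat regions were PCR-amplified and Illumina-sequenced. The interaction score is the log2 change in variant frequency from input to selection, with pseudocount 1 where absent.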

Chain of PUM1 PUF domain R8-TWK (Q14671 828-1176 N1122T/Y1123W/Q1126K): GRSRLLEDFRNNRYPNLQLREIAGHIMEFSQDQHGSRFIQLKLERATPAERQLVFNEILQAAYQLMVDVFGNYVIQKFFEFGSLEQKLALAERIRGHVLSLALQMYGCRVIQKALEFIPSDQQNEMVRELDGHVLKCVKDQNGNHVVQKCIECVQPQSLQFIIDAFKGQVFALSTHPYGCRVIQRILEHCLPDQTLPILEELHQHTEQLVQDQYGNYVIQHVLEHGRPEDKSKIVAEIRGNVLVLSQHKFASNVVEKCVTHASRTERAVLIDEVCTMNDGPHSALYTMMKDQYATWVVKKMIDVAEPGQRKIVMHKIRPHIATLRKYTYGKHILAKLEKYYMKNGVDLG

Sequence	binding signal
GGCUAGAACUAGUGGAUCCCCCGGCGCCCGGCGGCUCGAGCCCGGGUAAGGGUAAAUAGUCUGCAUGCCGCCGGGCGCCAUGCCUGCAGGUCGACUCUAGAAAACAUG	3.33 log2 enrichment (interaction score)
GGCUAGAACUAGUGGAUCCCCCGGCGCCCGGCGGCUCGAGCCCGGGUAAGUGUAAAUAGUCUGCAUGCCGCCGGGCGCCAUGCCUGCAGGUCGACUCUAGAAAACAUG	5.8 log2 enrichment (interaction score)
GGCUAGAACUAGUGGAUCCCCCGGCGCCCGGCGGCUCGAGCCCGGGUAAGCGUAAAUAGUCUGCAUGCCGCCGGGCGCCAUGCCUGCAGGUCGACUCUAGAAAACAUG	2.23 log2 enrichment (interaction score)
